# Calls of active or inactive are those of the source.
# Experiments:
# [1] = small molecules captured by biotinylated probe aFSTL3 – biochemical, small-molecule microarray, fluorescence 635/667, stem cell growth factor project, primary screen (AID 1064); settings: higher = more signal;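 also: measures binding of the biotinylated anti-FSTL3 antibody to printed compounds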
# [2] = binders from COS7 lysate, DM2A8 probe, primary screen, torsin A project, cell lysate, small-molecule microarray, fluorescence 635/667 (AID 1065); settings: higher = more signal, COS7 lysate expressing mutant human TOR1A
# [3] = small molecules captured by biotinylated probe aFGF2 – biochemical, small-molecule microarray, fluorescence 635/667, stem cell growth factor project, primary screen (AID 1067); settings: higher = more signal;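 also: measures binding of biotinylated aFGF2 protein to printed compounds on slides; z-score merges feature fluorescence and signal-to-noise across triplicate slides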
# [4] = small molecules captured by biotinylated probe aFGF10 – biochemical, small-molecule microarray, fluorescence 635/667, stem cell growth factor project, primary screen (AID 1071); settings: higher = more signal;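 also: score merges 667 nm spot intensity and signal to noise from triplicate slides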
# [5] = target: Neurogenic locus notch homolog protein 2 (Homo sapiens) (UniProt Q04721); assay: small molecules binding Notch2 protein – biochemical, small-molecule microarray, 635 nm fluorescence, stem cell growth factors, primary screen (AID 1073); settings: higher = more signal
# Sequence of Neurogenic locus notch homolog protein 2 (Homo sapiens) (Q04721 whole entry, looked up, canonical isoform): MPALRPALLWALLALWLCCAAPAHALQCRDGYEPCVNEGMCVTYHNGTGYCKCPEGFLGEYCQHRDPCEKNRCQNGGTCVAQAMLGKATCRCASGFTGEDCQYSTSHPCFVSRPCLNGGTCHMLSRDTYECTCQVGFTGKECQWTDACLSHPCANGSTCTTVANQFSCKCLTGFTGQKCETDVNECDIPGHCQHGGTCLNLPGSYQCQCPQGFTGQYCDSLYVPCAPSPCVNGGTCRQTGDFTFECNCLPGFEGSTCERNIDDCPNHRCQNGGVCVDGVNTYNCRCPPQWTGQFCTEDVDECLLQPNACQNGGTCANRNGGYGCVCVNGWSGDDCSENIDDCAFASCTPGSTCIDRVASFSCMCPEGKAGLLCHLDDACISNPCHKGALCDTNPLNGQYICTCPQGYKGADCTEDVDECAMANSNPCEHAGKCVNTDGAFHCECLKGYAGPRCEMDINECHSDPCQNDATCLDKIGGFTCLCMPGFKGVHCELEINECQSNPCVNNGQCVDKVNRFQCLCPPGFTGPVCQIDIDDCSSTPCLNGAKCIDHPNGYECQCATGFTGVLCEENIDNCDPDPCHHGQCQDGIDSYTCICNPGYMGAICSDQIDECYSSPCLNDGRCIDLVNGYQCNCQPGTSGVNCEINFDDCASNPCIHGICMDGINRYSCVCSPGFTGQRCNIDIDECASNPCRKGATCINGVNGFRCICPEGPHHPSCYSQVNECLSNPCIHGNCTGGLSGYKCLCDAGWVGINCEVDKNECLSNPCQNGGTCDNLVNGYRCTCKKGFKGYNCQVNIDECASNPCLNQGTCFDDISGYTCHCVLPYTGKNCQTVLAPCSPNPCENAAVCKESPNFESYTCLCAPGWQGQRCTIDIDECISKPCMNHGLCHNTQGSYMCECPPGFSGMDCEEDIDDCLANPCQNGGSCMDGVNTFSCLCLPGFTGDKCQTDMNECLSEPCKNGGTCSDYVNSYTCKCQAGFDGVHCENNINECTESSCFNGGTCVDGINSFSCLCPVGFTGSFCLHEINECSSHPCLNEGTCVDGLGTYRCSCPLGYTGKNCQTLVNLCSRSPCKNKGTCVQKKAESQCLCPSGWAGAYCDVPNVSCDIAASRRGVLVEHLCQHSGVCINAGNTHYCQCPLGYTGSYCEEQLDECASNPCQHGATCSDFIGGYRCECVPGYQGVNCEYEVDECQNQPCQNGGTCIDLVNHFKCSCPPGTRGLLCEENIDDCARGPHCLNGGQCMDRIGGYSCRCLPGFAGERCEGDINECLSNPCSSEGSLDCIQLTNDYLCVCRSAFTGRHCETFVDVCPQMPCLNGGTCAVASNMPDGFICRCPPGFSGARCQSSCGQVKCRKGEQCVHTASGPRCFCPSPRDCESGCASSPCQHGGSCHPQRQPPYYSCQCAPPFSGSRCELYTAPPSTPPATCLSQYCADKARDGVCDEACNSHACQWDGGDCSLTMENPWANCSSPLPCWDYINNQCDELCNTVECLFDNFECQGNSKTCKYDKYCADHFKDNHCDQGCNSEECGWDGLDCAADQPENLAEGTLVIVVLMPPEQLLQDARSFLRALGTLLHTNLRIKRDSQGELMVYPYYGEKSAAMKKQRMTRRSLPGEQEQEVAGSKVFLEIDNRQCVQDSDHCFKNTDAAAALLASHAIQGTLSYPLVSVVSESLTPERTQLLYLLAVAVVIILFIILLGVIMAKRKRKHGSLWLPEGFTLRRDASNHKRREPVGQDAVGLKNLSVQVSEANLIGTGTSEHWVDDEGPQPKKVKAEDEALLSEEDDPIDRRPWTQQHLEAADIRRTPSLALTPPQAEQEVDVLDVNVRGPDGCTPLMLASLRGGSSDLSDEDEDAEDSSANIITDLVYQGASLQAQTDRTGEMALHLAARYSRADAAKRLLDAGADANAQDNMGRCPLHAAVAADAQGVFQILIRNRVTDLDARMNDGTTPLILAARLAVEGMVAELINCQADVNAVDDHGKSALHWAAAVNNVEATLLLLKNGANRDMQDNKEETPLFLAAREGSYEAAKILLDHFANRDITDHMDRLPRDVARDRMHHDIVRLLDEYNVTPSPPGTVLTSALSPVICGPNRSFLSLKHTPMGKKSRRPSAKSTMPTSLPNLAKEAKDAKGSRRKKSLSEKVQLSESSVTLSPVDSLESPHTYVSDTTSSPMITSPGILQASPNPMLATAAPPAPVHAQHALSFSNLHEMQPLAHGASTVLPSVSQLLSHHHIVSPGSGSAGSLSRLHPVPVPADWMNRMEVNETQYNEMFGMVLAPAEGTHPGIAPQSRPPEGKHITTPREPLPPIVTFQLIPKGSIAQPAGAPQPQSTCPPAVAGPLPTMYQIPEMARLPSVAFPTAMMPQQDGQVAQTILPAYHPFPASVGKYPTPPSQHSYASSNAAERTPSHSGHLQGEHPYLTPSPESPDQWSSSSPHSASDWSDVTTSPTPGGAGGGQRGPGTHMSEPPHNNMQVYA
# [6] = target: Pro-neuregulin-1, membrane-bound isoform (Homo sapiens) (UniProt Q02297); assay: small molecules binding neuregulin-1 protein – biochemical, small-molecule microarray, fluorescence 635/667, psychiatric disease protein project, primary screen (AID 1075); settings: NRG1 binding, 635 nm fluorescence, higher = more signal;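 also: score combines 667 nm spot fluorescence with signal to noise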
# Sequence of Pro-neuregulin-1, membrane-bound isoform (Homo sapiens) (Q02297 whole entry, looked up, the tested form may be a part, canonical isoform): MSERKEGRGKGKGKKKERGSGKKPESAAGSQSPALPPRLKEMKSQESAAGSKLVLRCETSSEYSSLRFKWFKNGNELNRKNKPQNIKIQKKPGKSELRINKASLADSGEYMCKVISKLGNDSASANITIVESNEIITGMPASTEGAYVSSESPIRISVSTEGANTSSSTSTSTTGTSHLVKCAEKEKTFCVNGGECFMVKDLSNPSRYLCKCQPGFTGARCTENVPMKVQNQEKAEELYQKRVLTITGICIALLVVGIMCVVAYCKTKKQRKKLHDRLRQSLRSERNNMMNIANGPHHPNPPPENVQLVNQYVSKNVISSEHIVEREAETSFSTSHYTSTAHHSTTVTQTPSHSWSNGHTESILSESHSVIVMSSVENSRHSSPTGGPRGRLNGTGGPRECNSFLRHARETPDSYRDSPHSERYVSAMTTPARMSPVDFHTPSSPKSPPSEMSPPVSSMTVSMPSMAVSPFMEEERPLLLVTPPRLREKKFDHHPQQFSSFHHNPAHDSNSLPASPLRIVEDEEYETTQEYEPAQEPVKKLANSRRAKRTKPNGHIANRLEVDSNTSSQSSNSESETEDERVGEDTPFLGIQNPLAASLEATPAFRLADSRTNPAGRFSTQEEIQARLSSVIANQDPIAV
# [7] = test system: Neuregulin-1 EGF-like domain; assay: small molecules binding NRG1 EGF domain – biochemical, small-molecule microarray, 635 nm fluorescence, primary screen (AID 1081); settings: higher = more signal;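 also: binding of the protein to compounds printed on small-molecule microarray slides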
# [8] = FRG1 expression reporter modulators in myotubes – cell-based, C2C12 myotubes, firefly/Renilla luciferase, luminescence, FRG1 inhibition for FSHD, primary screen (AID 1084); settings: FRG1 promoter luciferase, higher = more signal, called active from +8 up or from −8 down
# [9] = small molecules captured by biotinylated probe aFST – biochemical, small-molecule microarray, fluorescence 635/667, stem cell growth factor project, primary screen (AID 1086); settings: higher = more signal;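 also: score merges 667 nm fluorescence with signal-to-noise of each printed compound spot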
# [10] = binders of probe aHhip on microarray, primary screen, stem cell growth factor project, biochemical, small-molecule microarray, fluorescence 635/667 (AID 1087); settings: higher = more signal;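 also: score merges spot fluorescence at 667nm with spot signal to noise ratio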
SMILES,composite z-score [1],composite z-score [2],composite z-score [3],composite z-score [4],composite z-score [5],composite z-score [6],composite z-score [7],z-score [8],composite z-score [9],composite z-score [10]
Cc1ccc(/C=C/C=O)cc1,0.16,-0.513,-0.0704,0.2,-0.516,-0.0188,-0.452,0.944 (inactive),-0.0522,0.0156
O=C1O[C@H](c2ccccc2)[C@H](c2ccccc2)N2[C@H]1[C@@H](C(=O)N1CCN(c3ncccn3)CC1)[C@]1(C(=O)Nc3ccc(C#CC4=CCCCC4)cc31)[C@H]2c1ccccc1OCCO,-0.218,0.337,0.009,0.548,1.25,0.694,1.26,-0.342 (inactive),0.239,0.0139
CN(C)CCCCCCNC(=O)[C@@H]1C[C@@H]2C(=O)N[C@@H](CCCC[N+](C)(C)C)C(=O)N2[C@@H]1c1ccc(O)cc1,-0.725,0.601,-0.183,-0.0779,-1.07,0.334,1.25,4.62 (inactive),-0.334,-0.865
COc1ccc(C(O)C2C=CC3C(=O)N(C)C(=O)C3N2N(c2ccccc2)c2ccccc2)c2ccccc12 (stereo not given),0.249,0.643,0.0346,0.412,0.295,0.85,0.894,-0.14 (inactive),0.284,0.576
COc1ccc([C@H]2OC[C@@H]3CCC(=O)N32)cc1,-0.136,0.428,-0.169,0.733,0.471,0.0194,1.19,0.0543 (inactive),0.664,-0.0581
O=C1C2C=CC(C(O)C=Cc3ccc([N+](=O)[O-])cc3)N(Nc3ccccc3F)C2C(=O)N1c1ccccc1 (stereo not given),0.133,0.537,0.0135,1.03,1.51,1.39,1.16,0.477 (inactive),1.11,0.0274
[N-]=[N+]=Nc1ccccc1C[C@@]1(C(=O)N2CCCCC2)N=C(c2ccc(OCCCO)cc2)O[C@@H]1c1ccccc1,0.155,1.1,0.0137,0.763,1.47,1.74,1.11,-4.6 (inactive),0.884,0.0873
CCCCC(=C=CC[C@@H](O)c1ccc(CO)o1)CCO,-0.369,0.152,-0.0602,0.143,-0.168,0.457,1.19,0.161 (inactive),-0.118,0.238
O=C(O)[C@H](Cc1ccccc1)n1cc(-c2ccccc2)nn1,-0.37,-0.104,-0.0583,0.399,0.533,0.0865,0.871,1.33 (inactive),0.328,-0.181
O=C1[C@H]2C=C(I)[C@H](C[C@@H]2OCCCCO)[C@@]12CO2,-0.0695,2.01,0.209,-0.484,-0.542,-0.456,0.576,0.988 (inactive),-0.174,0.162
COCCCNC(=O)[C@]1(Cc2ccccc2)N=C(c2ccc(OCCCO)cc2)O[C@@H]1c1ccccc1CN=[N+]=[N-],0.134,0.719,0.0584,1.03,1.49,1.87,0.837,-2.22 (inactive),0.88,-0.156
O=C1O[C@@H](c2ccccc2)[C@@H](c2ccccc2)N2[C@@H](c3ccccc3OCCO)[C@]3(C(=O)Nc4ccc(C#CC5(O)CCCCCC5)cc43)[C@@H](C(=O)N3CCN(c4ncccn4)CC3)[C@H]12,-0.002,0.432,0.0182,0.92,-0.116,0.893,1.2,-2.4 (inactive),-0.0815,-0.137
COC(=O)[C@@]1(Cc2ccc(OC)cc2)[C@H]2c3cc(C(=O)N4CCCC4)n(CCSCCO)c3C[C@H]2CN1C(=O)c1ccccc1,0.32,-0.399,0.46,0.651,1.69,1.86,1.4,-0.15 (inactive),1.3,0.455
O=C1C2C=CC(C(O)C=Cc3ccc([N+](=O)[O-])cc3)N(n3cnnc3)C2C(=O)N1Cc1ccccc1 (stereo not given),0.246,1.31,0.0575,0.375,1.27,1.77,1.19,0.422 (inactive),1.09,-0.226
COc1ccc(C(=O)Nc2ccc(CN3C(=O)[C@]4(O[C@H](CC(=O)N5CCC[C@H]5CO)[C@@H]([Si](C)(C)c5ccc(OC)cc5)[C@@H]4C)c4ccccc43)cc2)cc1,-0.332,0.355,-0.0715,0.656,0.351,1.42,1.31,-1.54 (inactive),-0.0939,0.0749
CC(C)Cc1ccc(CN2CC[C@@H](N)C2)cc1,-0.103,-0.816,-0.219,-0.711,-1.3,-0.505,-1.11,-0.132 (inactive),-0.635,-0.0193
[N-]=[N+]=NCc1ccccc1[C@@H]1OC(c2ccc(OCCCO)cc2)=N[C@]1(CCS(=O)(=O)c1ccccc1)C(=O)N1CCOCC1,0.788,1.17,0.0332,0.89,1.64,1.48,1.29,0.291 (inactive),1.25,-0.0296
CCCNC(=O)[C@@H]1c2ccccc2C(=O)N(Cc2ccccc2OC)[C@H]1c1ccc(CO)cc1,-0.148,1.34,-0.0058,0.479,0.901,1.66,0.977,-2.3 (inactive),0.274,-0.201
CCCCN1CC=CC23O[C@@H]4/C=C\CCCOC(=O)C4[C@H]2C(=O)N(CCCCCO)[C@@H]3C1=O (stereo not given in full),0.485,-0.465,-0.0985,-0.0739,-0.901,-1.18,1.26,0.368 (inactive),-0.804,-0.249
O=C1O[C@@H](c2ccccc2)[C@@H](c2ccccc2)N2[C@@H](c3ccccc3OCCO)[C@]3(C(=O)Nc4ccccc43)[C@@H](C(=O)O)[C@H]12,-0.229,-0.0324,0.0301,0.551,0.522,1.57,1.12,-1.84 (inactive),-0.0073,0.0524
CCOC(=O)C1=C[C@@H](C(C)C)N(S(=O)(=O)c2ccc(C)cc2)[C@H]1c1ccccc1F,-0.487,0.267,-0.0924,0.817,1.65,1.23,1.1,-1.83 (inactive),0.904,-0.305
C=C(CCCC)/C(=C/C[C@H](OC(C)=O)c1ccccc1OCCO)c1cnc2ccccc2c1,-0.279,0.0976,-0.115,0.506,0.3,0.324,1.04,-1.48 (inactive),0.162,0.0505
C=CCC(OC(C)=O)[C@@H]1[C@@H](N(Cc2ccc(-c3ccccc3)cc2)C(=O)Cc2ccc(F)cc2)c2cc(OCCCO)ccc2N1C(=O)c1ccc2ccccc2c1 (stereo not given in full),-0.313,0.273,-0.0222,-0.0326,0.166,-0.158,-0.31,0.375 (inactive),0.0263,-0.226
C=CCN1Cc2ccccc2[C@@H]2OC(c3ccc(OCCCO)cc3)=N[C@]2(CCS(=O)(=O)c2ccccc2)C1=O,0.189,0.263,-0.04,0.345,1.55,0.721,1.24,-3.43 (inactive),0.804,-0.191
COC(=O)[C@@]1(Cc2ccccc2)[C@H]2c3cc(C(=O)N4CCCC4)n(Cc4ccc(O)c(OC)c4)c3C[C@H]2CN1C(=O)c1ccccc1,0.528,-0.162,0.185,0.0854,1.53,1.66,1.39,-0.433 (inactive),1.04,0.651
O=C(CS)NCCCCCNC(=O)[C@@H]1C[C@@H]2C(=O)NCC(=O)N2[C@@H]1c1cccc(OCCO)c1,0.312,0.389,-0.12,-0.161,-0.067,-0.515,1.1,-0.612 (inactive),-0.188,-0.166
Cc1ccc(S[C@]2(C(=O)NCC(C)C)CC(=O)N(Cc3cc(C(F)(F)F)cc(C(F)(F)F)c3)[C@@H]2c2ccc(CO)cc2)cc1,0.436,-0.455,0.047,-0.272,-0.598,0.884,1.44,-0.775 (inactive),0.0031,0.0749
